Laboratory results published in PubChem BioAssay (NCATS).
Records with an inconclusive call do not appear. The source made the active and inactive calls. Calls come from the whole dose curve; as a rule, active = well fitted curve in the direction sought with a large enough effect; inconclusive = small, poorly fitted or top-dose-only effect, or another doubt; inactive = no such curve, though single readings can be large; an effect the other way counts as inactive or inconclusive.

Experiments:
MCC-13 = assay: qHTS assay to identify novel small-molecules to repurpose for Merkel cell carcinoma treatment (AID 1296009); conditions: MCC and control cell lines, CellTiter-Glo viability, 72 h; series mostly up to 46 µM; note: nearly all actives have a fitted effect of over 60% in size
Method in brief: (§1)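 Luminescence from CellTiter-Glo, read 10 min after addition at room temperature, reported viability following a 72 hr, 37 degree celsius treatment with NPC or MIPE compounds in titration; values normalized to plate controls.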

MCC-26 = assay: as above; conditions: MCC and control cell lines, CellTiter-Glo viability, 72 h; series mostly up to 46 µM
Method in brief: as §1

MKL-1 = assay: as above; conditions: MCC and control cell lines, CellTiter-Glo viability, 72 h; series mostly up to 46 µM
Method in brief: as §1

MKL-2 = assay: as above; conditions: MCC and control cell lines, CellTiter-Glo viability, 72 h; series mostly up to 46 µM
Method in brief: as §1

UISO = assay: as above; conditions: MCC and control cell lines, CellTiter-Glo viability, 72 h; series mostly up to 46 µM
Method in brief: as §1

WaGa = assay: as above; conditions: MCC and control cell lines, CellTiter-Glo viability, 72 h; series mostly up to 46 µM
Method in brief: as §1

HeLa = assay: Primary qHTS to identify gynecologic anti-cancer compounds using libraries of approved drugs and bioactive compounds (AID 1345084); conditions: Gynecologic cancer cell panel viability, ATPlite luminescence, 48 h; series mostly up to 57.5 µM; note: nearly all actives have a fitted effect of over 55% in size
Method in brief: (§2)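 Cytotoxicity screen measuring ATP content by luciferase luminescence. Each compound is applied at five concentrations for 48 h at 37 C with 5% CO2.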

[1] = Drug repurposing screens with cells derived from glioblastoma tumor samples (AID 1345199); conditions: GBM patient neurospheres viability, ATP luminescence, 48 h; note: nearly all actives have a fitted effect of over 40% in size
Method in brief: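 Primary testing used CD133+ neurospheres from four GBM patients, seven concentrations, 48 h exposure and ATP-based viability; confirmation added three slower-growing patient lines.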

C33A = assay: Primary qHTS to identify gynecologic anti-cancer compounds using libraries of approved drugs and bioactive compounds (AID 1345084); conditions: Gynecologic cancer cell panel viability, ATPlite luminescence, 48 h; series mostly up to 57.5 µM; note: nearly all actives have a fitted effect of over 55% in size
Method in brief: as §2

CASKI = assay: as above; conditions: Gynecologic cancer cell panel viability, ATPlite luminescence, 48 h; series mostly up to 57.5 µM
Method in brief: as §2

Es-2 = assay: as above; conditions: Gynecologic cancer cell panel viability, ATPlite luminescence, 48 h; series mostly up to 57.5 µM
Method in brief: as §2

Hek293T = assay: as above; conditions: Gynecologic cancer cell panel viability, ATPlite luminescence, 48 h, control line for the selectivity index; series mostly up to 57.5 µM
Method in brief: as §2

JEG-3 = assay: as above; conditions: Gynecologic cancer cell panel viability, ATPlite luminescence, 48 h; series mostly up to 57.5 µM
Method in brief: as §2

PA-1 = assay: as above; conditions: Gynecologic cancer cell panel viability, ATPlite luminescence, 48 h; series mostly up to 57.5 µM
Method in brief: as §2

SKOV3 = assay: as above; conditions: Gynecologic cancer cell panel viability, ATPlite luminescence, 48 h; series mostly up to 57.5 µM
Method in brief: as §2

Tov-21-G = assay: as above; conditions: Gynecologic cancer cell panel viability, ATPlite luminescence, 48 h; series mostly up to 57.5 µM
Method in brief: as §2

Tov112D = assay: as above; conditions: Gynecologic cancer cell panel viability, ATPlite luminescence, 48 h; series mostly up to 57.5 µM
Method in brief: as §2

OV90 = assay: as above; conditions: Gynecologic cancer cell panel viability, ATPlite luminescence, 48 h; series mostly up to 57.5 µM
Method in brief: as §2

CAOV3 = assay: as above; conditions: Gynecologic cancer cell panel viability, ATPlite luminescence, 48 h; series mostly up to 57.5 µM
Method in brief: as §2

[2] = at 45.9 µM (top of the series), tumour line B
[3] = at 45.9 µM (top of the series), tumour line D
[4] = at 108 µM (top of the series), tumour line B
% is set by controls: 0 for no effect and ±100 for the full control effect; potency is the fitted concentration of half-maximal effect.

O=C(N[C@@H]1N=C(c2ccccc2F)c2cccc3c2N(CC3)C1=O)c1cc2ccccc2[nH]1
active: Potency (UISO) 2.99 µM | Potency (HeLa) 12.6 µM
inactive: Potency (MCC-13) | Potency (MCC-26) | Potency (MKL-1) | Potency (MKL-2) | Potency (WaGa) | activity, negative = cell killing [1, 2] -3.52% | activity, negative = cell killing [1, 3] -3.25%

CCC(=O)O[C@H]1CC[C@H]2[C@@H]3CCC4=CC(=O)CC[C@]4(C)[C@H]3CC[C@]12C
active: Potency (HeLa) 3.55 µM | Potency (PA-1) 15.8 µM | Potency ([1]; tumour line A) 14.1 µM
inactive: Potency (MCC-13) | Potency (MCC-26) | Potency (MKL-1) | Potency (MKL-2) | Potency (UISO) | Potency (C33A) | Potency (CASKI) | Potency (Es-2) | Potency (Hek293T) | Potency (JEG-3) | Potency (SKOV3) | Potency (Tov-21-G) | Potency (Tov112D) | activity, negative = cell killing ([1]; at 21.2 µM (top of the series), tumour line B) -4.44% | activity, negative = cell killing ([1]; at 21.2 µM (top of the series), tumour line D) -24.6%

Clc1ccc(C(OCCN2CCCCC2)c2ccccc2)cc1 (configuration not stated)
inactive: Potency (MCC-13) | Potency (MCC-26) | Potency (MKL-1) | Potency (MKL-2) | Potency (C33A) | Potency (CASKI) | Potency (Es-2) | Potency (HeLa) | Potency (Hek293T) | Potency (JEG-3) | Potency (Tov-21-G) | Potency (Tov112D)
active: Potency ([1]; tumour line A) 3.55 µM | Potency ([1]; tumour line B) 10 µM | Potency ([1]; tumour line D) 7.08 µM

CC(C(O)c1ccccc1)N(C)C/C=C/c1ccccc1 (configuration not stated)
inactive: Potency (MCC-13) | Potency (MCC-26) | Potency (MKL-1) | Potency (MKL-2) | Potency (UISO) | Potency (WaGa) | Potency (C33A) | Potency (CASKI) | Potency (Es-2) | Potency (HeLa) | Potency (Hek293T) | Potency (JEG-3) | Potency (PA-1) | Potency (SKOV3) | Potency (Tov-21-G) | Potency (Tov112D)

COc1cc(CC(C)N)cc2c1OCO2 (configuration not stated)
active: Potency ([1]; tumour line A) 35.5 µM
inactive: Potency (MCC-13) | Potency (MCC-26) | Potency (MKL-1) | Potency (MKL-2) | Potency (UISO) | Potency (WaGa) | Potency (C33A) | Potency (CASKI) | Potency (Es-2) | Potency (HeLa) | Potency (Hek293T) | Potency (JEG-3) | Potency (OV90) | Potency (PA-1) | Potency (Tov-21-G) | Potency (Tov112D) | activity, negative = cell killing [1, 4] -12.8%

CC(C)=CCN1CC[C@@]2(C)c3cc(O)ccc3C[C@@H]1[C@@H]2C
active: Potency (Es-2) 28.2 µM | Potency ([1]; tumour line A) 25.1 µM
inactive: Potency (MCC-13) | Potency (MCC-26) | Potency (MKL-1) | Potency (MKL-2) | Potency (UISO) | Potency (C33A) | Potency (CASKI) | Potency (HeLa) | Potency (Hek293T) | Potency (JEG-3) | Potency (PA-1) | Potency (SKOV3) | Potency (Tov-21-G) | Potency (Tov112D) | activity, negative = cell killing ([1]; at 91.6 µM (top of the series), tumour line B) -12.8%

COc1ccc2[nH]cc(CCN(C(C)C)C(C)C)c2c1
inactive: Potency (MCC-13) | Potency (MCC-26) | Potency (MKL-1) | Potency (UISO) | Potency (WaGa) | Potency (C33A) | Potency (CAOV3) | Potency (CASKI) | Potency (Es-2) | Potency (HeLa) | Potency (Hek293T) | Potency (JEG-3) | Potency (OV90) | Potency (PA-1) | Potency (SKOV3) | Potency (Tov-21-G) | Potency (Tov112D) | activity, negative = cell killing [1, 4] -6.42% | activity, negative = cell killing ([1]; at 108 µM (top of the series), tumour line D) -9.85%
active: Potency ([1]; tumour line A) 44.7 µM

C[C@H]1C(=O)O[C@@H]2CCN3CC=C(COC(=O)[C@](C)(O)[C@]1(C)O)[C@H]23
inactive: Potency (MCC-13) | Potency (MCC-26) | Potency (MKL-1) | Potency (MKL-2) | Potency (UISO) | Potency (WaGa) | Potency (C33A) | Potency (CASKI) | Potency (Es-2) | Potency (HeLa) | Potency (Hek293T) | Potency (JEG-3) | Potency (OV90) | Potency (PA-1) | Potency (Tov-21-G) | Potency (Tov112D) | activity, negative = cell killing [1, 2] -12.9% | activity, negative = cell killing [1, 3] -22.3% | activity, negative = cell killing ([1]; at 46 µM (top of the series), tumour line A) -27.9%
